TWEAK-Fn14 inh = TWEAK-Fn14 signaling inhibition; TWEAK-stimulated Fn14 reporter cells, luciferase luminescence, 8 h; inhibition, % at 10 µM; AID 1159606; 360,000 tested, 2% active; in the data active = inhibition above about 50%
Peg3 promoter = Peg3 promoter activity inhibition. HeLa PEG-Prom luciferase reporter, luminescence, overnight. 360,000 tested, 1.7% active. inhibition, % at 20 µM. AID 588405;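 active = inhibition of at least 50% at 20 µM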
KKLEB cytotox = CF airway cell cytotoxicity counter-screen; activity change (cytotoxicity), % at 5 µM; AID 602141; KKLEB CF airway cells viability, ATPlite luminescence, overnight; hits give low values; cells stimulated with P. aeruginosa culture filtrate; 360,000 tested, 0.36% active;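 active = corrected activity change at or below -50% at 5 µM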
CF NFkB block = inhibitors of cystic fibrosis induced NF-kB | KKLEB NF-kB-GFP reporter, PAF-induced, GFP fluorescence overnight | inhibition, % at 5 µM | 360,000 tested, 0.86% active | AID 588850;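 active = at least 50% inhibition at 5 µM, scaled per plate between neutral and stimulator controls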;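 note: PAF is a Pseudomonas aeruginosa culture filtrate used as stimulus; plate controls were PAF-stimulated DMSO wells for no effect and unstimulated DMSO wells for full effect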
TROY signal inh = blocks TROY-dependent signaling in reporter cells; Q293 LMP1-TROYcd NF-kB luciferase reporter, 4 h; inhibition, % at 10 µM; 360,000 tested, 0.98% active; AID 1347056;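 active = compounds whose plate-normalised and pattern-corrected inhibition of the luciferase reporter signal at the single screening dose is 50% or more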
HIF-2a block = inhibitors of HIF-2a. 786-0 RCC cells HIF-2a reporter, luciferase luminescence, overnight. inhibition, % at 18.8 µM. 360,000 tested, 0.72% active. AID 624352;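 active = inhibition of the luminescence signal of 40% or more relative to plate controls, in a single-dose primary screen at 18.75 µM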
* = called active by the depositor; . = not tested or not shown. Sampled rows, rich in hits. Any-hit rate of the full collection: about 4%.

SMILES | TWEAK-Fn14 inh | Peg3 promoter | KKLEB cytotox | CF NFkB block | TROY signal inh | HIF-2a block
O=C(Nc1ccc(Cl)c(C(F)(F)F)c1)C1Cc2c(-c3ccc4c(c3)OCO4)ccnc2O1 (configuration not stated) | 8 | 18 | -28 | 5 | 28 | 10
Nc1nnc(SCC(=O)Nc2cccc3ccccc23)s1 | 1 | 1 | -10 | -1 | -27 | 9
Cc1ccc(NS(=O)(=O)c2cc([N+](=O)[O-])ccc2NNC(=S)Nc2cc(C)ccc2C)c(C)c1 | 68* | 38 | -24 | 44 | 53* | -6
Nc1c(C(=O)CSc2ncccn2)c(=O)[nH]c(=O)n1C1CC1 | 19 | -15 | -15 | 10 | 20 | -6
Nc1ccc2oc(-c3cccc4ccccc34)nc2c1 | -1 | -26 | 0 | -28 | -11 | 87*
CC1=NN(C(N)=S)C(=O)C1N=Nc1cccc(C)c1 (configuration not stated) | -27 | -167 | 0 | -12 | -46 | -212
O=C(C=Cc1cccc(Cl)c1)c1ccccc1 | 45 | 102* | 5 | 24 | -34 | -228
CC(=O)N1CCN(c2nnc(-c3ccc(C)cc3)c3ccccc23)CC1 | 1 | -18 | 2 | 8 | 52* | -2
Cc1cc(C)cc(C(=O)NCC(=O)OCN2C(=O)c3ccccc3C2=O)c1 | 5 | 52* | -2 | 23 | 15 | -7
CC(NC(=O)C12CC3CC(CC(O)(C3)C1)C2)c1ccccc1 (configuration not stated) | -14 | -75 | -6 | -5 | 12 | -41
CCC1CC(C(=O)O)CC(=O)N1 (configuration not stated) | 4 | -2 | -6 | -20 | 4 | 1
Cc1ccccc1NC(=O)c1cc(C(=O)c2cc(Cl)ccc2O)cn(-c2ccccc2C)c1=O | 87* | -37 | -43 | 48 | 38 | -42
CC(=O)c1cc(C#N)c(SCCC(C)C)nc1C | -27 | -27 | 12 | 16 | -21 | -52
CN(C)S(=O)(=O)c1ccc(/C(O)=C2/C(=O)C(=O)N(Cc3cccnc3)C2c2cccs2)cc1 (configuration not stated) | 16 | 12 | -2 | 16 | -18 | -8
CC1(c2ccc(Cl)cc2)NC(=O)N(CC(=O)Nc2cccnc2Cl)C1=O (configuration not stated) | 8 | 11 | -7 | 1 | -5 | 7
O=C(Nc1ccccc1[N+](=O)[O-])c1cncc(Br)c1 | 104* | -54 | -4 | 15 | 8 | -35
Cc1sc2ncnc(N3CCC(C(=O)Nc4cc(Cl)ccc4Cl)CC3)c2c1C | 10 | 17 | -9 | -5 | 40 | 1
O=C(NN=Cc1cccc2ccccc12)C(=O)NN=Cc1cccc2ccccc12 | -18 | 51* | 6 | -24 | -3 | 2
CCC1(O)C(=O)OCc2c1cc1n(c2=O)Cc2cc3c(N)cccc3nc2-1 (configuration not stated) | 72* | 69* | -17 | 86* | 72* | 37
Cc1ccc(Nc2nc(NCCO)c3ccccc3n2)cc1C | -1 | 54* | -18 | 27 | 6 | -94
O=[N+]([O-])c1ccccc1N/N=C/c1ccccc1 | 15 | -204 | 6 | -15 | -29 | -301
N#C/C(=C\Nc1ccc2c(c1)OCCO2)c1nc2ccccc2[nH]1 | 61* | -103 | -4 | -6 | 66* | -202
COC(=O)Cc1c(C)c2ccc(OCC(=O)N3CCCC(C)C3)c(C)c2oc1=O (configuration not stated) | -4 | 16 | 5 | -10 | -5 | -1
O=c1c2ccccc2nc2sc(Nc3cccc(Cl)c3)nn12 | -6 | -47 | -21 | -24 | -50 | -77
CC1(C(=O)NS(=O)(=O)c2cccc(Cl)c2)CCN1C(=O)C/C=C/c1ccccc1 (configuration not stated) | -12 | 0 | 11 | -6 | -4 | 2
SMILES | TWEAK-Fn14 inh | Peg3 promoter | KKLEB cytotox | CF NFkB block | TROY signal inh | HIF-2a block
Cc1onc(-c2ccccc2)c1C(=O)OCC(=O)N(C)c1ccccc1 | 7 | 5 | -16 | -4 | -20 | 0
CC(=O)OCCNc1cc(N2CCN(C)CC2)c2noc3c2c1C(=O)c1ccccc1-3 | -8 | 3 | -2 | -165 | -16 | -5
CN1CCN(c2ccccc2NC(=O)c2ccc([N+](=O)[O-])o2)CC1 | 8 | 61* | -15 | 32 | -4 | -1
Clc1cccc(CN2CCc3c([nH]c4ccccc34)C2)c1 | 13 | 60* | -26 | -10 | 2 | 28
O=c1[nH]c2ccc(Cl)cc2c(-c2ccccc2)c1SC(=S)N1CCCCC1 | 77* | 27 | -9 | 19 | 2 | 30
Cc1ccc2nc(NC(=O)C3CC3C)sc2c1 (configuration not stated) | 28 | -334 | 8 | -2 | -42 | -202
COc1ccccc1OCC(=O)N/N=C/c1c(O)ccc2ccccc12 | 11 | 63* | -12 | -6 | 29 | 3
O=C(Cc1ccc(NC(=O)C2CCN(C(=O)C3CCCCC3)CC2)cc1)Nc1cccc(C(=O)N2CCCCC2)c1 | -10 | -7 | 34 | -6 | -8 | -2
Cc1nc(Cc2nnc(SC(C)C(=O)Nc3ccccc3)o2)cs1 (configuration not stated) | 1 | -12 | -6 | 12 | 4 | 10
C#Cc1cccc(Nc2nc(NCc3ccccc3OC)nc3ccsc23)c1 | 74* | 33 | -31 | 39 | 40 | -92
Cc1ccc2nc(-c3ccc(S(=O)(=O)N4CCCCC4)cc3)cn2c1 | 30 | -133 | -6 | 8 | 52* | -134
COc1ccc(CCNCC(O)COc2cccc(Br)c2)cc1 (configuration not stated) | 2 | 74* | -8 | 27 | 16 | 21
O=C1c2ccccc2NC(c2cccc(O)c2)N1O (configuration not stated) | 18 | -46 | 7 | -18 | 83* | -104
Cc1ccc(CC(=O)O/N=C(\N)c2ccccn2)cc1 | -2 | -160 | -16 | -9 | -16 | -177
Cc1onc(-c2c(F)cccc2Cl)c1C(=O)OCC(=O)N(C)c1ccccc1 | 2 | 2 | 24 | -37 | 8 | 3
CCS(=O)(=O)N1Cc2cc(C(=O)NCC3CC3)nc(-c3cccc(-c4cccnc4)c3)c2[C@@H]1CCO | -12 | . | . | . | -4 | 9
CCOc1ccc(-c2cc(C(=O)NCCOC)[nH]n2)c(C)c1 | 5 | -33 | -1 | -17 | 1 | -66
C[C@@H]1CN([C@@H](C)CO)C(=O)Cc2cc(NC(=O)Nc3ccc(F)cc3)ccc2O[C@@H]1CN(C)Cc1ccc(Cl)c(Cl)c1 | 60* | 85* | -20 | 52* | 21 | -39
CN(C)c1ccc(-c2ccnc3c2CC(C)(C(=O)Nc2cccc(Oc4ccccc4)c2)O3)cc1 (configuration not stated) | -4 | 14 | -2 | 14 | -4 | 2
CCOC(=O)c1sc(NC(=O)Nc2cccc(Cl)c2)cc1C | 75* | -124 | -64* | 60* | 31 | -303
O=C(CN1C(=O)/C(=C2\SC(=S)N(C3CCS(=O)(=O)C3)C2=O)c2ccccc21)Nc1ccc(F)cc1 (configuration not stated) | 78* | 26 | -10 | 26 | -9 | 15

From PubChem BioAssay
